Source: ChEMBL document CHEMBL3988442, “University of Dundee, Small-Polar-MMV Screening Library” (2021)
For some assays here: Entries with a potency or affinity are not part of this list.

Key:
Set-up in all cases: scale not given: direction of the effect not stated beside the values
[1] = target: Protein translocase subunit SecA (Escherichia coli (strain K12)) (UniProt P10408); assay: Assay to Identify E. coli SecA ATPase Inhibitors; type: functional; settings: 30 µM
[2] = target: T1, Ubiquitin-activating enzyme e1, putative (Leishmania donovani (strain BPK282A1)) (UniProt E9BSI1); assay: Leishmania donovani Ubiquitin Activating Enzyme (LdE1); type: functional; settings: 30 µM
T1 sequence (whole entry): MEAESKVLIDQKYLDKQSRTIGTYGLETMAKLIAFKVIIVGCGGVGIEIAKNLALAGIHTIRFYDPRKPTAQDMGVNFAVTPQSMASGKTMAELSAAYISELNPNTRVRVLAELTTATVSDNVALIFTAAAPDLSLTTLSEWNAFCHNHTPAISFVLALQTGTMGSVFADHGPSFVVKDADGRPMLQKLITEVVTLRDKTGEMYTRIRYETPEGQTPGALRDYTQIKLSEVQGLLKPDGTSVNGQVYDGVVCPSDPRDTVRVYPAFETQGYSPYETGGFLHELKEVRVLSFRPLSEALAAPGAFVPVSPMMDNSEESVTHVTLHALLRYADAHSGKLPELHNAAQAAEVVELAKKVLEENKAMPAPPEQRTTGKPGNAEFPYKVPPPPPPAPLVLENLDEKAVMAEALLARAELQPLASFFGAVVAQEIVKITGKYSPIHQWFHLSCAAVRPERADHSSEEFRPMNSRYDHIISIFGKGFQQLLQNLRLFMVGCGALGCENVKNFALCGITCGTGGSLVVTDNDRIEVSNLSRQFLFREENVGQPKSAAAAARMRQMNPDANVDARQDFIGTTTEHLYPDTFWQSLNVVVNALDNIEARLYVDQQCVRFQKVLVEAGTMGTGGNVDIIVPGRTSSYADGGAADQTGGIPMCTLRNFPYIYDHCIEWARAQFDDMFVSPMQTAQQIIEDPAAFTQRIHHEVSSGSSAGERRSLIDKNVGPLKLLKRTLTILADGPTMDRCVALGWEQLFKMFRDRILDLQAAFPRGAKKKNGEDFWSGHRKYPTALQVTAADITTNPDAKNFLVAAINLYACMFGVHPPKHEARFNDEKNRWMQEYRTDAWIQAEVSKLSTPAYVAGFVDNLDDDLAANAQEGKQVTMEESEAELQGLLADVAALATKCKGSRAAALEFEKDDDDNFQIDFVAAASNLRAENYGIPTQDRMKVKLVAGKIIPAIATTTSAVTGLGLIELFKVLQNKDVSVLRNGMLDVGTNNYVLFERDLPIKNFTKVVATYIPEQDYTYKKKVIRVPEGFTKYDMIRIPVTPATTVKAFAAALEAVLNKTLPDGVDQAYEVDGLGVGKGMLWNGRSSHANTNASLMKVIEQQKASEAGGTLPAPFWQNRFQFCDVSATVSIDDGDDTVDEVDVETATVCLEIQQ

[3] = target: AMP-activated protein kinase, AMPK (Homo sapiens) (UniProt P54646+O43741+P54619+Q9UGJ0+Q9Y478+Q13131+Q9UGI9); assay: AMP-dependent Kinase enzyme assay. An in vitro enzyme assay that detects ADP turnover that is directly proportional to AMPK activity. This uses naive AMPK that is activated during the assay with MK-8722; type: functional; settings: 30 µM
[4] = target: Sialic acid-binding Ig-like lectin 9 (Homo sapiens) (UniProt Q9Y336); assay: Hs-Siglec9 ALPHAscreen SOP 20170721; settings: 10 µM
Sequence of Sialic acid-binding Ig-like lectin 9 (Homo sapiens) (Q9Y336 whole entry): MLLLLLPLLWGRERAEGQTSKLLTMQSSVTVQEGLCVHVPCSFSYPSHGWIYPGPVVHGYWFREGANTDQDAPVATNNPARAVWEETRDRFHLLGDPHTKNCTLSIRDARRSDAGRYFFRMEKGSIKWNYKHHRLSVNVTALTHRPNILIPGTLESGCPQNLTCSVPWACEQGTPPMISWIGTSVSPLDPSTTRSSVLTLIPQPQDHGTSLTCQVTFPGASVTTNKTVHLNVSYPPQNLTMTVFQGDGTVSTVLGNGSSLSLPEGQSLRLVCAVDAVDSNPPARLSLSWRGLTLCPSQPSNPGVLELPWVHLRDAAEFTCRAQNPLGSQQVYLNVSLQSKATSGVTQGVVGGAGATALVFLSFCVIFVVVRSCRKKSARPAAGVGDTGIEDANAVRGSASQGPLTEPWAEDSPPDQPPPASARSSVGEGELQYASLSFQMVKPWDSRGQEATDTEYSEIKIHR

[5] = tested on: Trypanosoma cruzi; assay: Trypanosoma cruzi phosphomannomutase and mannose-1-phosphate guanylyltransferase assay; type: functional; settings: 10 µM
[6] = target: T2, Arginase-2, mitochondrial (Homo sapiens) (UniProt P78540); assay: in vitro enzyme assay to detect the production of urea directly proportional to the activity of Arginase II; type: functional; settings: 33.3 µM; also: in the data most compounds retested in dose-response had high values
T2 sequence (whole entry): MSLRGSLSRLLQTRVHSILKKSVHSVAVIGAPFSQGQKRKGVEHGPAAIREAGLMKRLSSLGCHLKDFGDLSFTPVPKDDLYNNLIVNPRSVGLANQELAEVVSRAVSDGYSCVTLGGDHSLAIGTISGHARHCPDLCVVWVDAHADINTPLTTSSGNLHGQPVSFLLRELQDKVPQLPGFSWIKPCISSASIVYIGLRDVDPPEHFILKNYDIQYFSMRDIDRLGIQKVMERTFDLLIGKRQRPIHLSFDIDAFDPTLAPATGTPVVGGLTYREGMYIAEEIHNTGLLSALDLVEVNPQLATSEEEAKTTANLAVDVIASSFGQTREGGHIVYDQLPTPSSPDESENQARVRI

[7] = target: T3, Proteasome subunit beta (Trypanosoma cruzi) (UniProt O96673); assay: Trypanosoma cruzi proteasome chymotrypsin-like activity (TcProtChymo) assay.; also: in the data most compounds retested in dose-response had high values; type: functional; settings: 9.37 µM
T3 sequence (whole entry): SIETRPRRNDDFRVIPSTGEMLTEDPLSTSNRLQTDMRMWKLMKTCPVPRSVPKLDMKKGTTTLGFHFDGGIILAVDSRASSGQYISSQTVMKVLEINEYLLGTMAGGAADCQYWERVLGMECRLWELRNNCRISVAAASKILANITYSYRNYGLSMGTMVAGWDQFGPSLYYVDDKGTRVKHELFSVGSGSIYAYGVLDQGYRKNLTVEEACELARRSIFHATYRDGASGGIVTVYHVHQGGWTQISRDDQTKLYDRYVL

[8] = species on record: Homo sapiens; assay: To identify inhibition of the IFN signalling (Jak-Stat) pathway via expression of an eGFP reporter gene under the control of an IFN-stimulated response element (ISRE) containing MxA promoter.; type: functional; settings: 30 µM
[9] = target: T4, Tyrosyl-tRNA synthetase, putative (Trypanosoma cruzi (strain CL Brener)) (UniProt Q4DSP6); assay: Trypanosoma cruzi tyrosyl tRNA synthetase (TcYRS) _High Tyrosine SOP; type: functional; settings: 30 µM; also: in the data most compounds retested in dose-response had high values
T4 sequence (whole entry): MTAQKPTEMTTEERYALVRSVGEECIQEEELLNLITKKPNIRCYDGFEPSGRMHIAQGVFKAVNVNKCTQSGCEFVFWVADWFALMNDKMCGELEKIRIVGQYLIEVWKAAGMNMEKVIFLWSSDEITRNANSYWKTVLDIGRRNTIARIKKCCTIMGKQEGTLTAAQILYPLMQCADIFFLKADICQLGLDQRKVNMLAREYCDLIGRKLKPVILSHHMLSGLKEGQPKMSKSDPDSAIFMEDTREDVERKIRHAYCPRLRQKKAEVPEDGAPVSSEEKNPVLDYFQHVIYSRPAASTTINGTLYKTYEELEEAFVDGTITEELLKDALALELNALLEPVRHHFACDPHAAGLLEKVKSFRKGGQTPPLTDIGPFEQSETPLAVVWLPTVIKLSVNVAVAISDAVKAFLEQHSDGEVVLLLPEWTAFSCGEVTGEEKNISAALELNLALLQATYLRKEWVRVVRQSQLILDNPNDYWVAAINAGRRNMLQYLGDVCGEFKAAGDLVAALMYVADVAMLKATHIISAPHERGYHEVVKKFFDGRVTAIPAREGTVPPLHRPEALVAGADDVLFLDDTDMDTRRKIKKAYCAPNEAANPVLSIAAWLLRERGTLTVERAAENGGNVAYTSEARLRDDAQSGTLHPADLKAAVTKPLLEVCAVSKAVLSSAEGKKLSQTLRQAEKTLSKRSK

[10] = target: T4, Tyrosyl-tRNA synthetase, putative (Trypanosoma cruzi (strain CL Brener)); assay: Trypanosoma cruzi tyrosyl tRNA synthetase (TcYRS) SOP; type: functional; settings: 30 µM
[11] = target: Chromo domain-containing protein 1 (Saccharomyces cerevisiae (strain ATCC 204508 / S288c) (Baker's yeast)) (UniProt P32657); assay: ScCHD-1 Enzyme Inhibition Assay; type: functional; settings: 30 µM; also: in the data most compounds retested in dose-response had high values
Sequence of Chromo domain-containing protein 1 (Saccharomyces cerevisiae (strain ATCC 204508 / S288c) (Baker's yeast)) (P32657 whole entry, the tested form may be a part): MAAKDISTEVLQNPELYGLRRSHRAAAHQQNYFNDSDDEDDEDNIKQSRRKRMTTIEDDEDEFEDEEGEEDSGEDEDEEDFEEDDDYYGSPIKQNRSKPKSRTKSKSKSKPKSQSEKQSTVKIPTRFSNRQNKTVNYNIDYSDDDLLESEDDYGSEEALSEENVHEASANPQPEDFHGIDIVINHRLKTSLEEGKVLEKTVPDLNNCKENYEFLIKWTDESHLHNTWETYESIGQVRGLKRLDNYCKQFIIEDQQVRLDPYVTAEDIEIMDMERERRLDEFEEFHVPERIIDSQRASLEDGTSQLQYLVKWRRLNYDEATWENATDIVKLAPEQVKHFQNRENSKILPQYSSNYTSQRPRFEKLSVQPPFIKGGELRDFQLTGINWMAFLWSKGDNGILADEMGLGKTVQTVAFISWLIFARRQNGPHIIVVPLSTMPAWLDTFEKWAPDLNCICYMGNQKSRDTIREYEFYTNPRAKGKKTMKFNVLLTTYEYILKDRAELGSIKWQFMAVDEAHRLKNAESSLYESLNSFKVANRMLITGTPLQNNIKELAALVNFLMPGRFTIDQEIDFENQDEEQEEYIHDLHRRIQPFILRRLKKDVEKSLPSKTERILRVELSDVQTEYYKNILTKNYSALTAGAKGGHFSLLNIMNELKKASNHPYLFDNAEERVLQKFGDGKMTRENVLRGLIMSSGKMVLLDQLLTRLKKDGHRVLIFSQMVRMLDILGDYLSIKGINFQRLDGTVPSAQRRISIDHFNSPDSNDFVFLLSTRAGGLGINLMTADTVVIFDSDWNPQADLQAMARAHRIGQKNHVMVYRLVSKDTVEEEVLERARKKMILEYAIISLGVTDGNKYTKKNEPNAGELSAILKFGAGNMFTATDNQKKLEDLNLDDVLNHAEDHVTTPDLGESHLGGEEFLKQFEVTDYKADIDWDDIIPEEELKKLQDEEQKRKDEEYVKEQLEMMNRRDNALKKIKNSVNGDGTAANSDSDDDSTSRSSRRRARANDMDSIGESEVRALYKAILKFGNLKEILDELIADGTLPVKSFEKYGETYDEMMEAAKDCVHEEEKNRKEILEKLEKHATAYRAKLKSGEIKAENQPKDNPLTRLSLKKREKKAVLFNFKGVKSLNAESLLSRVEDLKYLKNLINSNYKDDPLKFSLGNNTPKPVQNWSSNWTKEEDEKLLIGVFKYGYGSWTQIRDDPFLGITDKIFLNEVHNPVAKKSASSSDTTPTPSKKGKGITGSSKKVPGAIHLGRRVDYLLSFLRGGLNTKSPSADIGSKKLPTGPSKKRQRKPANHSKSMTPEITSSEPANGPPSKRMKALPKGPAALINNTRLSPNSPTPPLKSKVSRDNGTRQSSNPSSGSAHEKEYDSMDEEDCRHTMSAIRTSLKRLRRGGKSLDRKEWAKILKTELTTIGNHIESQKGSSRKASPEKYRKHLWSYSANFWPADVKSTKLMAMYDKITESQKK

Sequence of Protein translocase subunit SecA (Escherichia coli (strain K12)) (P10408 whole entry): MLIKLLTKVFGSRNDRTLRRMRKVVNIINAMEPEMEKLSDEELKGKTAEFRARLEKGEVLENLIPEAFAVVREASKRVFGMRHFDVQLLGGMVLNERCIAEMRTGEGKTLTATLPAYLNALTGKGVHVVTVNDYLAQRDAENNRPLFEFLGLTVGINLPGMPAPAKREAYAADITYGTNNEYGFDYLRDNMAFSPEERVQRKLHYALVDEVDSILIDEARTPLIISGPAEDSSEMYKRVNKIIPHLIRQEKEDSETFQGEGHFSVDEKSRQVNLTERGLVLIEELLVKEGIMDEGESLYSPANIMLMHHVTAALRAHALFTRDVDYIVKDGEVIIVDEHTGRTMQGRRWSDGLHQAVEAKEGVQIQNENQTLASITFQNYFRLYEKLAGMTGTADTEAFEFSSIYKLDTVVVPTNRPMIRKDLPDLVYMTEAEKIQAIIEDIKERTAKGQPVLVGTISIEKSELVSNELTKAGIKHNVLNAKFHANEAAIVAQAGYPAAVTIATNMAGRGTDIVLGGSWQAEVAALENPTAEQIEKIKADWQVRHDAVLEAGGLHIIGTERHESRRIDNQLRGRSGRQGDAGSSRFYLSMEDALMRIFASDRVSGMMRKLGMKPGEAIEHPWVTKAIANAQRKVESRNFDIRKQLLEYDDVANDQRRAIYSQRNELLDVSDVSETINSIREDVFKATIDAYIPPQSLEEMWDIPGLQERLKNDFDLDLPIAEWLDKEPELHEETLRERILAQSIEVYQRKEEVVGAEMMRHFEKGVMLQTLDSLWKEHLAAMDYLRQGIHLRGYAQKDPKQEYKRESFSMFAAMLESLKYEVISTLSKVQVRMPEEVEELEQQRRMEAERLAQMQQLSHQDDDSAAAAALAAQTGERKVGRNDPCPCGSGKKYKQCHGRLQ

Row | SMILES | Percent Effect [1] | Percent Effect [2] | Percent Effect [3] | Percent Effect [4] | Percent Effect [5] | Percent Effect [6] | Percent Effect [7] | Percent Effect [8] | Percent Effect [9] | Percent Effect [10] | Percent Effect [11]
1 | CN(Cc1ncc[nH]1)CC(c1cccs1)N1CCOCC1 (configuration not stated) | -0.354% | 13.5% | -12.7% | -6.28% | 4.92% | -1.29% | 12.4% | 17.4% | 11.9% | 23.2% | -5.94%
2 | CNC(=O)[C@H]1CCS(=O)(=O)[C@@H]2CN(Cc3ccc(OC)cc3)C[C@H]12 | 0.0608% | 2.7% | 3.94% | 2.93% | 2.34% | 35.4% | -0.592% | 2.35% | 82.2% | 6.1% | 2.99%
3 | Cc1cc(CN2CCN(C(=O)C(C)C)[C@@H]3CS(=O)(=O)C[C@@H]32)ccc1F | -4.05% | 6.94% | -6.22% | -3.08% | -0.486% | 5.3% | 14.7% | -3.72% | 7.37% | 12.8% | -2.86%
4 | O=C(CCC1CCCO1)NS(=O)(=O)c1ccc(Cl)cc1 (configuration not stated) | -3.22% | 18.9% | -10.2% | 0.394% | -4.81% | -2% | 17.5% | 16.7% | 8.37% | 18.5% | -1.63%
5 | CNC(=O)NC(=O)CN1CCC(c2c[nH]c3ccc(OC)cc23)CC1 | -5.27% | 10.7% | -5.74% | 22.2% | 0.292% | 4.69% | 12.4% | 7.02% | 9.29% | 18.5% | -8.18%
6 | Cc1cncc(C(=O)N2CCC(Cn3cc(-c4ccsc4)nn3)CC2)c1 | -2.48% | 2.7% | 0.205% | 2.1% | -3.86% | -0.476% | 11.6% | 7.16% | 1.59% | 9.76% | -1.22%
7 | CN(Cc1cnn(C)c1)C(=O)NC1CCN(Cc2ccccn2)CC1 | -4.71% | 15.6% | 2.19% | -0.77% | -8.99% | 0.356% | 4.22% | 15.9% | 3.88% | 7.32% | -3.83%
8 | CC1c2ncc(COc3cccnc3)n2CCN1C(=O)C1=CCCC1 (configuration not stated) | -4.3% | 12% | -0.286% | 5.22% | -2.75% | -1.58% | 9.43% | 16.6% | 7.41% | 10.3% | -7.55%
9 | CN(Cc1ccc(F)cc1)CC1(O)CCN(C(=O)c2cccn2C)C1 (configuration not stated) | -6.43% | 13.3% | 2.06% | 5.19% | 3.15% | -4.43% | 0.969% | 3% | 6.38% | 8.97% | -9.32%
10 | O=C(N1CCOCC1)[C@@]12CCO[C@@H]1CCN(CC1CCCCC1)C2 | -4.88% | -1.33% | 2.35% | -2.81% | -5.3% | -10% | 7.58% | 12.3% | -3.17% | -10.3% | -2.92%
11 | CCN(Cc1ccc(OC)c(F)c1)C(=O)c1ccc(C)[nH]c1=O | -3.17% | 10.5% | 2.62% | 9.42% | -0.188% | 2.3% | 4.68% | 8.35% | 8.33% | 19.5% | -8.67%
12 | O=C1NCCN1C1CCCN(Cc2nnc(-c3ccc(F)cc3)o2)C1 (configuration not stated) | -1.01% | 2.7% | -4.34% | 16.6% | 6.04% | 2.03% | 9.7% | -7.13% | 3.96% | 15.8% | -2.67%
13 | c1ccc(-c2nc(CN3CCCC(Cn4cncn4)C3)co2)cc1 (configuration not stated) | -0.495% | 29.1% | -4% | -3.43% | 1.54% | -5.81% | 18.2% | 14.8% | 6.25% | 10.1% | -13.6%
14 | CC1CCN(Cn2nc(-c3ccc(F)cc3)oc2=O)CC1 | -2.94% | 18.2% | 4.52% | -5.3% | -7.12% | 2.13% | 6.42% | 33% | 5.83% | 7.32% | -12.6%
15 | CNc1cc2c(nn1)CCN(C(=O)c1cc(F)cc(F)c1)C2 | -4.7% | 10.4% | 2.19% | 3.45% | 2.84% | -3.16% | 6.06% | 3.72% | 6.67% | 9.41% | -21.1%
16 | Cc1nc2ccccc2nc1CN(C)CC1CCCN1c1cccnn1 (configuration not stated) | -5.25% | 5.2% | 0.00702% | -11.8% | 3.23% | 1.47% | 5.58% | 21.9% | 10.5% | 2.35% | -19.8%
17 | CCOc1ccc(NC(=O)NCc2csc(NC)n2)cc1C | -1.88% | 10.8% | -11.1% | 14.3% | 1.95% | 0.924% | -1.26% | 19.8% | 12.9% | 23.2% | -3.54%
18 | Cc1nc(C2CCCN(C(=O)c3ccc(Cn4cccn4)o3)C2)no1 (configuration not stated) | 0.739% | -5.2% | 2.21% | 1.09% | -2.43% | 5.34% | -4.9% | 10.9% | 3.88% | 0% | 0.66%
19 | CCn1cc(CN2CCCC(CO)(CCc3ccccc3)C2)c(C)n1 (configuration not stated) | -3.86% | 8.11% | -1.51% | 28.3% | 5.18% | 18.1% | 12.1% | -7.2% | 0% | 11.1% | -12.5%
20 | CN1CCN(Cc2cn3c(n2)CN(Cc2cccnc2)CC3)CC1 | 5.16% | 16.2% | 12.3% | -13.1% | -7.14% | 2.23% | 5.72% | 16.3% | 1.08% | 10.3% | -4.09%
21 | CCc1noc(CN2CCCC2c2noc(C3CC3)n2)n1 (configuration not stated) | 0.214% | 21.6% | -11.2% | -6.88% | 3.68% | -10% | 12.8% | 19.7% | 9.36% | 18.5% | -9.57%
22 | CNc1nc(CNC(=O)Nc2cccc(-c3nnco3)c2)cs1 | -5.07% | 8.11% | 1.7% | -1.65% | -3.81% | -4.25% | 4.13% | -4.5% | 2.97% | 1.22% | 4.29%
